Many of the other results were omitted from the sample, so hits are more common in it than they were.
Pf Dd2 growth: Plasmodium falciparum Dd2 growth inhibition | P. falciparum Dd2 growth, SYBR Green, 72 h | Potency, µM (series often up to 28.9 µM), without a hit: top-dose activity, negative = inhibition, actives largely listed as inhibitors | 4.3% of 120,000 active | AID 1347417; active = well fitted inhibition curve with a large enough effect;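 also: plate controls were DMSO vehicle for no effect and reference drug for full effect; nearly all actives have a fitted effect of over 65% in size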
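Readout: SYBR Green fluorescence, 485 nm excitation, 535 nm emission, after ~16 h lysis at 37C. Before that, Dd2-infected red cells (2.5% hematocrit) grew 72 h with compound, 29 uM top final concentration.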
* hit, by the source's call; i = inactive; [ ] = dose if it differs, or a comment. Potency is read from the fitted curve at half-maximal effect.

SMILES	Pf Dd2 growth
c1ccc(N2CCN(Cc3cccn3-c3nnc(N4CCN(C5CCCCC5)CC4)s3)CC2)cc1	-1%
CC1=C[C@@H](CNC(=O)C(C)(C)C)[C@H](C(C)C)C[C@H]1Cc1nnc(-c2ccncc2)o1	-10%[44.1 µM]
C=CCOc1cccc(C(=O)N2CCC(Cc3ccc(OC)cc3)(C(=O)OCC)CC2)c1	i
O=C(Cn1c(=O)n(CC2CCC(C(=O)NCCc3ccccc3)CC2)c(=O)c2ccccc21)Nc1ccccc1 (stereo not drawn)	-11%
O=C(Cc1ccccc1)N1CCC2(CNS(=O)(=O)c3cccnc3O2)C1 (stereo not drawn)	60%
CCN1c2cc(C(=O)NCCC3=CCCCC3)ccc2C(=O)N2CCCCCC21 (stereo not drawn)	i
COc1cccc(S(=O)(=O)N2CCC3(C2)C(=O)N(C)c2ccc(OC)cc23)c1 (stereo not drawn)	i
CCN(CC)CCOC(=O)c1ccc(NC(=O)CSc2cc(=O)n(CC)c3ccccc23)cc1	89%
Cc1ccc(C(=O)N2CCCN(c3cc(-c4ccc(Cl)cc4)[nH]n3)CC2)cn1	6.3µM*
Cc1cc(Cl)ccc1-c1cccc(CN)c1	14µM*
Cc1c(NC(=O)c2ccc(N3CCC(C)CC3)c([N+](=O)[O-])c2)cccc1-c1nc2ccccc2o1	-3%
COc1ccc(C(CNC(=O)c2ccc(F)cc2)N2CCCC2)cc1 (stereo not drawn)	-4%
COC(=O)N1CCCCC(NC(=O)CCCc2nc(-c3ccccc3C)no2)C1 (stereo not drawn)	-19%
Cc1ccc(C)c(NC(=O)c2nc(S(C)(=O)=O)ncc2N(Cc2ccc(C(C)(C)C)cc2)Cc2ccco2)c1	2.5µM*
O=C1NC2(CCN(Cc3cccnc3)CC2)COc2ccccc21	-13%[44.1 µM]
OCC1(Cc2ccccc2C(F)(F)F)CCNCC1	-4%
CCc1nc2c(c(-c3ccc(Cl)cc3)n1)CN(C(=O)C1CCCC1)CC2	i
Cn1nc(C2CCNC2)c2c(C(=O)NC3CC3)cc(C3CC3)nc21 (stereo not drawn)	10%
CC(C)NC(=O)c1ccc(-n2c(-c3ccccc3)cc3c2CCCC3)cc1	i
Cc1ccc(F)cc1S(=O)(=O)NC1CCN(c2ccc(=O)n(CC3CC3)n2)CC1	-15%
COc1ccc(CNC(=O)c2cc(-c3ccc(C)cc3)nc3n[nH]c(-c4ccc(Br)cc4)c23)cc1	74%
COCCNC(=O)c1ccc(-n2c(-c3ccccc3)cc3c2CCCCC3)cc1	-21%
O=C1c2cnc(-c3ccc(Oc4ccccc4)cc3)nc2OCCN1CC1CC1	2.8µM*
COCCC(=O)N[C@H]1CC[C@]2(C)CCC([C@H](C)C(=O)NCc3cccs3)[C@H](O)[C@H]2[C@@H]1C (stereo partly drawn)	i
O=C(Nc1ccc(F)cc1)c1ccc(-n2cnnc2)cc1	26%
SMILES	Pf Dd2 growth
COc1ccc(C(=O)N2CCC[C@H](n3c(=O)n(CC4CC4)c4cccnc43)C2)cc1F	13µM*
Cc1ccc(-c2c3c(=O)n(C)c(=O)n(C)c3cn2-c2cc(C)ccc2O)cc1	5.6µM*
CN(C)C[C@@H]1CN(Cc2ccccc2)C[C@H]1NC(=O)C1CC=CC1	-6%
Fc1ccc(CCC2CCCN(Cc3nccs3)C2)cc1F (stereo not drawn)	i
CC(C)c1noc(C2CCCN(Cc3cccnc3)CCC(=O)NCC2)n1 (stereo not drawn)	0%
COCC(=O)NCCC1CCN(C(=O)Nc2cc(F)ccc2F)CC1	-6%
CNC(=O)[C@@H]1C[C@@H](n2cc(CN(C)C(=O)c3cc4ccccc4s3)nn2)CN1	-10%
CC(C)=CCn1c(-c2ccccc2Cl)cn2cc(C(=O)NCCCO)nc2c1=O	7.9µM*
O=C(N[C@H]1CO[C@H]2[C@@H]1OC[C@@H]2n1nnnc1Oc1ccc2c(c1)OCO2)c1ccc(C(F)(F)F)cc1	-23%
Cc1cccc(-n2cc(CN3C[C@@H](NS(C)(=O)=O)[C@H](C(C)C)C3)cn2)c1	-23%
CCn1cc(CNC(=O)c2cc(-c3ccc(C)c(C)c3)nc3ccccc23)c(C)n1	i
COc1cccc(CN2CCCC3(COc4ccccc4C(=O)N3)C2)c1 (stereo not drawn)	11µM*
Cc1c(-c2ccc(Cl)cc2)c(=O)oc2c(CN3CCN(C)CC3)c(O)ccc12	10µM*
COc1ccc(CN2CCC3(C2)NC(=O)c2ccccc2CO3)cc1 (stereo not drawn)	-16%
Cc1noc2c(-c3cccnc3NCCN(C)C)cc(-c3ccccc3)nc12	i
Cc1ccc(NC(=O)C2CCCN(c3nnc(C)c4c(C)n(-c5ccccc5)nc34)C2)cc1Cl (stereo not drawn)	24%
COc1ccc(NC(=O)c2ccc3c(c2)OCCN(c2ccccc2)C3)c(F)c1	10µM*
COc1cc2nc(Nc3cccc(C)c3)nc(N)c2cc1OC	2.5µM*
COCC(=O)N1C[C@@H]2C[C@H]1C(=O)N(Cc1ccc(OC(F)(F)F)cc1)c1ccccc1O2	i
O=c1n(-c2ccc(C(F)(F)F)cc2)nc2n1CCN(Cc1cccc3ccccc13)C2	-11%
COc1ccc(-c2nnc3n2CCN(C(=O)c2ccccc2F)C3)cc1	2%
CC(C)[C@H]1CN(Cc2ccc(C(F)(F)F)nc2)C[C@@H]1NC(=O)CO	-3%
O=C(NCc1ccccc1)[C@H]1CN2CCC1C[C@@H]2Cn1cc(C2(O)CCCCC2)nn1 (stereo partly drawn)	i
CC(=O)N1CCC(N2CC3(C2)C(=O)N(Cc2ccc(C)o2)C(=O)[C@@H]2C[C@@H](O)CN23)CC1	-14%[44.1 µM]
CC1=C[C@@H](CNS(=O)(=O)c2ccccc2)[C@H](C(C)C)C[C@H]1CC(=O)NCc1ccc(C#N)cc1	4.5µM*
SMILES	Pf Dd2 growth
Cc1cc(C)n(CCNC(=O)c2cn(CCN3CCNCC3)nn2)c(=O)n1	-7%
O=C(c1c(OCC2CC2)cc(=O)n2c1CCOCC2)N1CCCCC1	-14%
COc1ccc(OC2CN(C(=O)c3ccc(C)cc3)C2)cc1	23%[44.1 µM]
CCOc1cccc2c1Oc1nc(-c3ccccc3)nc(SCC(=O)Nc3ccc(F)cc3)c1C2	7.9µM*
O=C(NCC1CC1)C1c2ccccc2CC(=O)N1Cc1ccccc1 (stereo not drawn)	-6%
CCN(C(=O)C(Cc1ccccc1)NS(=O)(=O)c1cccc2nsnc12)c1ccccc1 (stereo not drawn)	3%
COc1cccc(CC2(CO)CCCNC2)c1 (stereo not drawn)	-26%
COCCNC(=O)c1nc2sccn2c1Br	1%[44.1 µM]
Cc1ccc2cc(CN3C[C@@H](CO)[C@H](c4nc(C)no4)C3)c(=O)[nH]c2c1	-5%
COc1cccc(C(=O)Nc2ccc3c(N4CCOCC4)ncnc3c2)c1	-17%
COc1ccc(NC(=O)c2c(-c3cnn(C)c3NCc3ccccc3)noc2C)cc1	i
CC(C)c1ccc(S(=O)(=O)c2nnn3c2nc(N2CCN(C)CC2)c2sccc23)cc1	i
CCN1CC2(CCC1=O)CCN(CCS(=O)(=O)c1ccccc1)CC2	-2%
COCC(=O)NC[C@H]1CCN(Cc2sccc2C)C[C@H]1N(C)C	i
Cc1ccc(S(=O)(=O)N(C)CC2CCOC2)c(C)c1 (stereo not drawn)	5%[5.79 µM]
CCc1nccn1CCC(=O)N[C@H]1CN(C(=O)COC)C[C@@H]1C1CC1	-4%
CN(C)c1nc2c(c(=O)[nH]1)CCN(Cc1cccc(Br)c1)CC2	-7%[5.79 µM]
Cc1ccc(OCCSc2nnc(-c3cccs3)o2)cc1Cl	80%
CCC(=O)Nc1ccc(C2(C(=O)N3CCN(c4ccccc4)CC3)CCC2)cc1	-20%
COc1ccc(-n2nc(C3CCN(Cc4ccc(N(C)C)cc4)CC3)[nH]c2=O)cc1	-3%
Cc1ccc(-c2nnc(Nc3cccc(Cl)c3)c3ccccc23)cc1S(=O)(=O)NCC1CCCO1 (stereo not drawn)	10µM*
C#CCNC(=O)C[C@@H]1CCN(C(=O)Nc2cccc(C(=O)OCC)c2)C[C@@H]1CC	i
COc1ccccc1Cn1cc(C(=O)c2ccccc2)c(=O)c2cc(OC)c(OC)cc21	2.5µM*

Screening data: PubChem BioAssay, National Center for Advancing Translational Sciences (NCATS)
